Measurements published in PubChem BioAssay (NCATS).
Records with an inconclusive call do not appear. The source made the active and inactive calls. Calls follow the shape of the dose curve; as a rule, active = well fitted inhibition curve with a large enough effect; inconclusive = small, poorly fitted or top-dose-only effect; inactive = flat fitted curve, though single readings scatter.

System: Zika virus NS2B-NS3 protease
Assay: Primary screen GU AMC qHTS for Zika virus inhibitors (AID 1347154); also: nearly all actives have a fitted effect of over 70% in size;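 as to activity change, negative = inhibition: 0% = no-inhibitor control and -100% = no-enzyme control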
Settings: Zika NS2B-NS3 unlinked protease, AMC fluorogenic substrate; series mostly up to 54.1 µM; activity change, negative = inhibition: at the top concentration
Outline: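 Unlinked Zika NS2B hydrophilic domain–NS3 protease complex at 25 nM in 10 mM Tris-HCl pH 8.0, 0.01% Tween 20, with an AMC peptide substrate. Fluorescence change (340/450 nm) over 15 min at room temperature, normalized to controls, fitted to 4-parameter Hill.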
Potency is read from the fitted curve at half-maximal effect.

Compound	activity change, negative = inhibition	Potency
CCn1cc(C(=O)O)c(=O)c2cnc(N3CCCC3)nc21	1.94% [at 6.83 µM] (inactive)	–
CCC(C(=O)OCCN(CC)CC)c1ccccc1 (centres undefined)	-2.7% (inactive)	–
CCN(CC)CCOC(=O)C(c1ccccc1)C1CCCCC1 (centres undefined)	-13% (inactive)	–
COCc1c(C(C)C)nc(C(C)C)c(/C=C/[C@@H](O)C[C@@H](O)CC(=O)O)c1-c1ccc(F)cc1	-8.75% (inactive)	–
C/C=C(/C(=C/C)c1ccc(O)cc1)c1ccc(O)cc1	-10.9% (inactive)	–
Cc1cc(O)c(C(C)C)cc1Cl	-10.6% (inactive)	–
CCOC(=O)n1ccn(C)c1=S	-2.66% (inactive)	–
N[C@@H](CCC(=O)N[C@@H](CS)C(=O)NCC(=O)O)C(=O)O	-0.207% [at 25.8 µM] (inactive)	–
COc1ccc(OC)c(C(O)CNC(=O)CN)c1 (centres undefined)	-4.66% (inactive)	–
C[C@@H](CN(C)C)CN1c2ccccc2Sc2ccccc21	-2.91% (inactive)	–
NC(=O)CC[C@@H]1NC(=O)[C@H](Cc2ccccc2)NC(=O)[C@H](Cc2ccc(O)cc2)NC(=O)CCSSC[C@@H](C(=O)N2CCC[C@H]2C(=O)N[C@@H](CCCN=C(N)N)C(=O)NCC(N)=O)NC(=O)[C@H](CC(N)=O)NC1=O	-3.23% (inactive)	–
O=C(O)CCCCC(=O)O	-4.12% (inactive)	–
O=S1(=O)c2cccc3cccc(c23)N1CCCN1CCN(c2ccc(F)cc2)CC1	–	inactive
COc1ccc(CCN2CCC(Nc3nc4ccccc4n3Cc3ccc(F)cc3)CC2)cc1	-5.8% (inactive)	–
COc1ccc(C2C(=O)c3ccccc3C2=O)cc1	-2.3% (inactive)	–
CN(C(=O)CN(CCO)CC(=O)N(C)C(C)(C)Cc1ccccc1)C(C)(C)Cc1ccccc1	-6.61% (inactive)	–
CN1CCC(=C2c3ccccc3Sc3ccccc32)CC1	-2.58% (inactive)	–
CCCCc1nc(Cl)c(CO)n1Cc1ccc(-c2ccccc2-c2nn[nH]n2)cc1	-5.76% (inactive)	–
Cc1cc(=O)n(-c2ccccc2)n1C	–	inactive
Oc1c(I)cc(I)c2cccnc12	-2.13% (inactive)	–

Compound	activity change, negative = inhibition	Potency
Cc1ncc(CSSCc2cnc(C)c(O)c2CO)c(CO)c1O	-1.24% (inactive)	–
O=c1ccc2ccccc2o1	-5.6% (inactive)	–
C[C@H]1[C@H](NC(=O)/C(=N/OC(C)(C)C(=O)O)c2csc(N)n2)C(=O)N1S(=O)(=O)O (stereo in doubt)	0.607% (inactive)	–
CC[C@@H](CO)NCCN[C@@H](CC)CO	-11.2% (inactive)	–
N[C@H](Cc1c[nH]c2ccccc12)C(=O)O	-8.92% (inactive)	–
CCOC(=O)[C@H](CCc1ccccc1)N[C@@H](C)C(=O)N1Cc2ccccc2C[C@H]1C(=O)O	2.48% (inactive)	–
CCCCCCCCCCCCCCCC[N+](C)(C)CC	-19.7% (inactive)	–
Cc1cccc(C)c1NC(=O)CN1CCN(CCCC(c2ccc(F)cc2)c2ccc(F)cc2)CC1	-20.3% (inactive)	–
C[C@@H]1C[C@H]2[C@@H]3CCC4=CC(=O)C=C[C@]4(C)[C@@]3(F)[C@@H](O)C[C@]2(C)[C@H]1C(=O)CO	-0.653% (inactive)	–
c1ccc(OCc2ccc(CCCN3CCOCC3)cc2)cc1	-1.47% (inactive)	–
CC(O)C(=O)O (centres undefined)	2.75% (inactive)	–
Cc1c(C)n(CCN(C)C)c2ccc(C(=O)OCCN(C)C)cc12	-5.8% (inactive)	–
O=c1c(-c2ccccc2)c1-c1ccccc1	-0.195% (inactive)	–
O=C(O)CNC(=O)c1ccccc1	0.579% (inactive)	–
CC(C)=CCC1C(=O)N(c2ccccc2)N(c2ccccc2)C1=O	-6.09% (inactive)	–
CC(=O)OCC(=O)NCCCOc1cccc(CN2CCCCC2)c1	-3.17% (inactive)	–
CCCSS/C(CCO)=C(\C)N(C=O)Cc1cnc(C)nc1N	3.24% (inactive)	–
Cc1cc(N)c2cc(NC(=O)Nc3ccc4nc(C)cc(N)c4c3)ccc2n1	–	14.1 µM (active)
C=CCc1ccc(O)c(OC)c1	-3.71% (inactive)	–
